High-throughput results (PubChem)
CHO-K1 Ca antag: M1 antagonist counterscreen hit in parental CHO-K1 cells; ATP-induced calcium, Fluo-8 fluorescence; inhibition, % at 3 µM; actives 0.6% (n = 360,000);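 active means inhibition above a per-plate cutoff, the plate's mean sample inhibition plus 3 SD, cut at about 24% in these data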
M1 PAM: human CHRM1 positive allosteric modulation | P11229 | CHO-K1 hM1, Fluo-8 calcium fluorescence, ACh EC20; 0% = ACh EC20, 100% = maximal ACh | activation, % at 3 µM | actives 0.088% (n = 360,000) | AID 588819; in the data active means activation above about 19%, passing the limit was not always enough
Target sequence (P11229 whole entry, looked up): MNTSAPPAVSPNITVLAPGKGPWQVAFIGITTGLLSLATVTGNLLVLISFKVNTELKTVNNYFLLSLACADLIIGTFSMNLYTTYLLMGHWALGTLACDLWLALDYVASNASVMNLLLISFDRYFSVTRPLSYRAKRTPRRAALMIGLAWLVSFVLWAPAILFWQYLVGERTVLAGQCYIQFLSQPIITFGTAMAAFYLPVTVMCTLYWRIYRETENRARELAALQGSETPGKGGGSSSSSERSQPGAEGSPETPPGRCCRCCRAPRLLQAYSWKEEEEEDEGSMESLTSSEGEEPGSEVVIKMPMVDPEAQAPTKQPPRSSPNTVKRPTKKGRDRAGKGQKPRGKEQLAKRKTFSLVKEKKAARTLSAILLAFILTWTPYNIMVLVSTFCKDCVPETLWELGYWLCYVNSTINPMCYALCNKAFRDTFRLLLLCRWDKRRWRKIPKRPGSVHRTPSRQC
M1 PAM parental: counter-screen for M1 PAMs: effect in parental CHO-K1 cells. ATP EC20, Fluo-8 calcium fluorescence; 0% at ATP EC20, 100% at ATP max. activation, % at 3 µM. actives 0.02% (n = 360,000). AID 602247;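 active means activation above the run cutoff, the mean activation of all test compounds plus 3 SD, cut at about 40% in these data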;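 further: peak over basal fluorescence ratio in a 140 s read after ATP addition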
CHRM1 agonist: activates human CHRM1 receptor | P11229 | CHO-K1 hM1, Fluo-8 calcium fluorescence, agonist mode; 0% DMSO, 100% acetylcholine EC100 | activation, % at 3 µM | actives 0.33% (n = 360,000) | AID 588814;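 active means activation above the run's mean compound activation plus 3 SD, cut at about 16% in these data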;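 further: peak over basal fluorescence ratio within a 140 s kinetic read after compound addition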
CHRM1 antagonist: human CHRM1 antagonism; AID 588852; inhibition, % at 3 µM; actives 1.3% (n = 360,000); CHO-K1 hM1, Fluo-8 calcium fluorescence, ACh EC80 antagonist; P11229;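 active means percent inhibition above its own plate's cutoff, namely the mean of that plate's compound wells plus 3 SD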;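 further: peak over basal fluorescence ratio during 140 s after agonist addition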
CHO-K1 Ca ag: nonselective activator or artifact in parental CHO-K1 cells. activation, % at 3 µM. Fluo-8 calcium fluorescence; scaled to maximal ATP response, vehicle zero. actives 0.48% (n = 360,000); in the data active means activation above about 15%;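 further: untransfected CHO-K1 host cells lacking M1 receptor as counterscreen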
Numbers stand for hits; . = inactive; / = not tested or not shown. Shown are actives, neighbours in structure and some others; about 2.3% of the full set was active somewhere.

SMILES	CHO-K1 Ca antag	M1 PAM	M1 PAM parental	CHRM1 agonist	CHRM1 antagonist	CHO-K1 Ca ag
O=C(NC(c1ccc(-c2ccccc2)cc1)c1cnccn1)C1CCN(Cc2ccc3c(c2)OCO3)CC1 (stereo not given)	.	.	.	.	.	.
CC(NCC(O)COc1ccc2ccccc2c1)c1ccccc1 (stereo not given)	.	.	.	.	.	15.7
C[C@H](CO)N1C[C@H](C)[C@@H](CN(C)S(=O)(=O)c2cn(C)cn2)Oc2ccc(NC(=O)Nc3ccccc3)cc2C1=O	.	.	.	.	.	.
CCn1c(P(C)(=O)O)nc2cc(NC(=O)c3ccccc3Cl)ccc21	24	.	.	.	.	.
Cc1ccc(CNS(=O)(=O)c2cc3c4c(c2)C(C)C(=O)N4CCC3)cc1 (stereo not given)	.	.	.	.	.	.
CCCNC(=O)COc1ccc(S(=O)(=O)Nc2ccc(C)cc2)cc1	.	.	.	.	.	.
Cc1nc2c(o1)CCc1ccccc1C2N1CCN(C)CC1 (stereo not given)	.	.	.	.	99	.
CCc1ccccc1NC(=O)Nc1cc(F)ccc1F	.	.	.	.	.	25.4
COC(=O)[C@@H](NC(=O)c1ccccc1OC1CCN(S(C)(=O)=O)CC1)C(C)C	.	.	.	.	62	.
COc1ccc(C(C(=O)NC(C)(C)C)N(CCC(C)C)C(=O)CCC(=O)Nc2cc(C)on2)cc1 (stereo not given)	.	30	.	.	.	.
CC(=O)c1ccc(NC(=O)CNC2CCCCC2)cc1	.	.	.	.	.	20.0
O=[N+]([O-])c1ccccc1CN1CCN(S(=O)(=O)Cc2ccccc2)CC1	.	.	.	.	.	.
COc1cc(C(=O)NNC(=S)NC(=O)c2ccccc2C)cc(OC)c1OC	.	.	.	.	.	24
COC(=O)c1cccc(NC(=O)Nc2ccc(Cl)cc2)c1	.	.	.	.	38.1	.
CCOC(=O)Cc1csc(NC(=O)Nc2cccs2)n1	.	.	.	.	.	16
O=C1N/C(=N/N=C/c2ccccc2)SC1(c1ccccc1)c1ccccc1	.	.	.	.	.	.
COc1ccc(C(=O)C(C)[n+]2ccc(C)c3ccccc32)cc1[N+](=O)[O-] (stereo not given)	.	.	.	.	43.4	.
N#CC(C#N)=C(Nc1ccc(F)cc1)SCc1cccc(Br)c1	26	.	.	.	.	.
CCOC(=O)CCNCc1ccc(F)cc1	.	.	.	.	40	.
CCn1cc(S(=O)(=O)CC(=O)Nc2cc(C)on2)c2ccccc21	.	.	.	.	.	.
Cc1ccccc1-c1cc(C(=O)Nc2sc(C(=O)OC(C)C)c(C)c2C#N)c2ccccc2n1	35	.	.	.	31	.
CC(SCc1ccccc1)C(=O)Nc1ccc(F)cc1 (stereo not given)	.	.	.	.	.	.
CN1CCN(C(=O)CN(c2cccc(Cl)c2)S(=O)(=O)c2ccccc2)CC1	.	.	.	.	28.1	.
CN(Cc1ccccc1)C(=O)c1cnc(Cc2c[nH]c3ccccc23)c(I)c1	.	.	.	.	.	.
CCCN(CCC)Cc1c(C(=O)N/N=C/CCc2ccccc2)nnn1-c1nonc1N	.	.	.	.	.	.
SMILES	CHO-K1 Ca antag	M1 PAM	M1 PAM parental	CHRM1 agonist	CHRM1 antagonist	CHO-K1 Ca ag
O=C(CSc1nc2ccccc2s1)N1c2ccccc2Sc2ccc(C(F)(F)F)cc21	.	.	.	.	.	.
Cc1ccc(-n2nnnc2SCn2nnc3ccccc3c2=O)c(C)c1	24	.	.	.	.	.
CCOC(=O)c1[nH]c2ccccc2c1CCCN1C(=O)c2ccccc2C1=O	.	.	.	.	89	.
CN1C[C@@H]2C(c3ccccc3)C3(c4ccccc4)CC2(C3)[C@H]1c1ccccc1 (stereo not given in full)	.	.	.	.	78	.
COc1ccc(C(=O)NCCNc2ccccc2[N+](=O)[O-])cc1	.	.	.	.	.	.
CCOC(=O)C1CCN(S(=O)(=O)c2ccc(Cl)nc2)CC1	.	.	.	.	28	.
CC(=O)C1CCC2C3CCC4=CC(=O)CCC4(C)C3(F)C(O)CC12C (stereo not given)	.	.	.	.	.	.
CCOc1ccc(S(=O)(=O)NCCC(=O)NCC(c2ccc(F)cc2)N2CCOCC2)cc1 (stereo not given)	.	.	.	.	.	.
CC(C)CN1CCC(=O)N(CCOc2ccccc2)CC1	.	.	.	.	.	.
OC[C@H]1O[C@@H](O[C@@H]2[C@@H](CO)O[C@@](O)(CO)[C@H]2O)[C@H](O)[C@@H](O)[C@H]1O	26.9	.	.	.	.	.
CCOC(=O)C1(CCOc2ccccc2)CCN(Cc2ccc(OC)cc2)CC1	.	.	.	.	.	18.0
COC(=O)c1cc([N+](=O)[O-])c(-n2ccnc2)c([N+](=O)[O-])c1	.	.	.	.	.	.
CCn1c(SCC(=O)N/N=C/c2ccc(C)o2)nnc1-c1ccccc1	28	.	.	.	.	.
COCCCn1c(=O)c2ccccc2n(CC(=O)N2CCCc3ccccc32)c1=O	.	.	.	.	.	.
O=C(CSc1ccncc1)Nc1ccc2ccccc2c1	.	.	.	.	.	.
O=C(CN1CCN(C(=O)C2CC2)CC1)Nc1ccc(Cl)cc1F	.	.	.	.	.	.
N#Cc1cc(C(=O)c2cc(F)ccc2O)cn(-c2nccs2)c1=O	.	.	.	54	.	55
COc1cccc(CN(C)C(=O)C(CCSC)NS(=O)(=O)c2ccc3c(c2)OCCO3)c1OC (stereo not given)	.	.	.	.	30	.
CN1CCN(C2Cc3cc(F)ccc3Sc3ccc(Cl)cc32)CC1 (stereo not given)	.	.	.	.	100	.
COC(=O)c1cc(C(=O)OCC(=O)NC(=O)c2ccccc2)cc([N+](=O)[O-])c1	.	.	.	.	28	.
COc1ccc(NC(=O)c2ccc(Cl)c(S(=O)(=O)N3CCc4ccccc4C3)c2)cn1	.	.	.	.	17.6	.
COc1ccccc1NC(=O)C(C)N(C)Cc1ccc(Cl)s1 (stereo not given)	.	.	48	.	.	.
Nc1nonc1-n1nnc(C(=O)N/N=C/c2ccco2)c1-c1ccccc1	.	.	.	22	.	.
CC(C)(C)c1ccc(OCC(=O)Nc2ccncc2)cc1	.	.	.	.	.	.
CCc1ccc(CN(C)C(=O)c2ccc3c(c2)OCCO3)cc1	.	.	.	.	.	.
CCNC(=O)C1(c2ccccc2)CCCC1	.	.	.	.	.	.
CC1CCN(CC(=O)Nc2ccc3c(c2)OCO3)CC1	.	.	.	.	.	17
